# Source: PubChem
# DAX1 inh-1 = DAX1 (NR0B1) inhibitors on StAR promoter, primary screen, cell-based, luminescence, SF-1 (NR5A1), full-length DAX-1 | HEK293T StAR-luciferase reporter, SF-1/DAX-1 repression relief | 370,000 tested, 1.1% active | inhibition, % at 6.8 µM | AID 652010, 2013;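 active = inhibition above the mean over all tested compounds plus 3 SD, cut at about 3.6% in these data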;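 note: higher inhibition means more luminescence from relief of DAX-1 repression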
# DAX1 inh-2 = DAX1 (NR0B1) inhibitors, primary screen, cell-based, HEK293, Gal4-DAX1, luciferase luminescence; Nuclear receptor subfamily 0 group B member 1 (Homo sapiens), P51843; HEK293 Gal4-DAX1 luciferase reporter; inhibition, % at 6.75 µM; 340,000 tested, 0.99% active;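 active = inhibition above the mean over all tested compounds plus 3 SD, cut at about 4.2% in these data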;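 note: inhibition shows as a rise in luminescence from relieved DAX1 repression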
# hcDAF-12 act = H. contortus DAF-12 nuclear receptor activators, primary screen, cell-based, luminescence, HEK293, lit1-tk-luc reporter. HEK293 hcDAF-12 lit1-tk-luc reporter; 0% DMSO, 100% Δ7-dafachronic acid. activation, % at 6.8 µM. 370,000 tested, 1.4% active. AID 652067, 2013;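 active = activation above the mean of all tested compounds plus 3 SD, cut at about 5.5% in these data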
# hgDAF12 agonist = H. glycines DAF-12 receptor agonists, primary screen, cell-based, luminescence, HEK293, GAL4 fusion, UAS-luciferase; HEK293 GAL4-hgDAF12 UAS-luciferase reporter, agonist luminescence; normalized to butyrate control; activation, % at 6.8 µM; 370,000 tested, 1.8% active;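 active = activation above a cutoff set at the mean of all screened compounds plus 3 SD, cut at about 10% in these data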
# ssDAF12 agonist = S. stercoralis DAF-12 nuclear receptor activators, primary screen, cell-based, luminescence, HEK293, GRIP1 co-expression, lit1-tk-luc. 370,000 tested, 1% active. Nuclear hormone receptor DAF-12 (Strongyloides stercoralis). activation, % at 6.8 µM. HEK293 ssDAF-12/GRIP1 lit1-tk-luc reporter; % of 3 µM dafachronic acid response. AID 652126, 2013;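 active = activation above the mean over all tested compounds plus 3 SD, cut at about 0.9% in these data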
# DAX1 conf = DAX1 (NR0B1) inhibitors relieving SF-1 repression, confirmation, cell-based, luminescence, HEK293T, full-length DAX-1, SF-1 activated StAR promoter. shares compounds with DAX1 inh-1. HEK293T StAR-promoter luciferase reporter, SF-1/DAX-1 repression. inhibition, % at 6.8 µM. 2,400 tested, 87% active. AID 652134, 2013;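 active = inhibition above the average of every tested compound plus 3 SD, cut at about 3.8% in these data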
# Target sequence (P51843 whole entry, looked up): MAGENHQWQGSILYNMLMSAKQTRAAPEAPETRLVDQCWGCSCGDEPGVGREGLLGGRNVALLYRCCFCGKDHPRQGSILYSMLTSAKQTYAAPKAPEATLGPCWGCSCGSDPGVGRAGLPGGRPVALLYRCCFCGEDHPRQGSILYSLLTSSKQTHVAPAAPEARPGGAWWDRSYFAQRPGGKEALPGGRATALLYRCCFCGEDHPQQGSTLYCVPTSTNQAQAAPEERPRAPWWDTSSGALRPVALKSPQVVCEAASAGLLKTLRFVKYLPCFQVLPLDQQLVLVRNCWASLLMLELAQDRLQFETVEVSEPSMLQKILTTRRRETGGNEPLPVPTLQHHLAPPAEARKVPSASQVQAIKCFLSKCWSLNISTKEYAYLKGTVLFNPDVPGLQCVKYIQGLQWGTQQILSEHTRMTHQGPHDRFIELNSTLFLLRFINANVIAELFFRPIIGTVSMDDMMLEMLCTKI
# SF1 mutant ctr = StAR reporter signal changes without DAX1, counter-screen for DAX1 inhibitor project, cell-based, luminescence, AF-2 mutant SF-1, transactivation. shares compounds with DAX1 inh-1. HEK293 StAR-luciferase, SF-1 AF2 mutant. inhibition, % at 6.8 µM. 2,400 tested, 78% active. AID 652136, 2013;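 active = inhibition above the mean of all tested compounds plus 3 SD, cut at about 3% in these data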
# A number is an active result; n = inactive; x = no result shown. The list is not random: actives were taken first. Their share in the collection is about 4.1%.
SMILES,DAX1 inh-1,DAX1 inh-2,hcDAF-12 act,hgDAF12 agonist,ssDAF12 agonist,DAX1 conf,SF1 mutant ctr
C/C(=N\NC(=O)c1cc2c(s1)CCC(C)C2)c1ccc[nH]1 (stereo unspecified),6.2,n,n,n,n,7.3,4.4
COc1ccc(-c2nnc(SCC(=O)c3ccc(C)o3)o2)cc1,n,n,n,n,n,x,x
CCOC(=O)c1ccc(NC(=O)N2CCCCCC2)cc1,5.0,n,n,n,n,14,8.0
CC(=O)c1ccc(S(=O)(=O)NC2CC(=O)N(c3cccc(F)c3)C2)cc1 (stereo unspecified),n,n,n,n,n,x,x
COC(=O)c1cc2c(c3c4ccccc4n(S(=O)(=O)c4ccccc4)c13)C(=O)N(Cc1ccc(N(C)C)cc1)C2,n,x,n,n,n,x,x
CN1CCN(C(=O)c2ccc3c(Cl)c4c(nc3c2)CCCC4)CC1,5.8,n,n,n,n,4.8,n
COC(=O)[C@]12C[C@H](CC(=O)N3CCC(c4ccccc4)CC3)C(=O)N(Cc3ccc(Cl)cc3Cl)C1=C[C@H](C1CCCC1)O[C@@H]2C,n,x,n,n,n,x,x
O=C(CCc1ccccc1-c1ccccc1CCNC(=O)COCc1ccccc1)NCc1ccccc1,n,x,n,n,n,x,x
O=C(COc1ccccc1Br)NC(=O)NC1CCCC1,4.9,n,n,n,n,7.3,4.3
Cc1c(N2C(=O)/C(=C3/C(=O)N(C)c4ccccc43)SC2=S)c(=O)n(-c2ccccc2)n1C,n,n,n,n,n,x,x
Cc1[nH]c(=O)c(C(=O)/C=C/c2ccccc2F)c2c1CCCC2,n,n,n,n,n,x,x
CCn1c(=O)cc(OCC(=O)O)c2ccccc21,n,n,n,n,n,x,x
O=C(NC1CCC1)c1ccc(C#CC2CC2)c[n+]1[O-],n,x,n,11,n,x,x
Cc1ccc2nc(-c3ccccn3)c(N)n2c1,5.4,x,n,11,n,15,6.8
CCCNC(=O)N(C)C[C@H]1Oc2ncc(Br)cc2C(=O)N([C@H](C)CO)C[C@H]1C,n,n,n,n,n,x,x
CC1Sc2ccc(C(=O)OCc3ccccc3Cl)cc2NC1=O (stereo unspecified),6.1,n,n,n,n,7.3,5.9
COCCn1c(C)cc(C(=O)COC(=O)c2ccc(Cl)c(S(N)(=O)=O)c2)c1C,5.5,n,n,n,n,8.7,n
Fc1cccc(Cc2c(-c3ccccc3)nc3ccc(Cl)cn23)c1,4.6,x,n,n,n,n,n
O=C(c1ccco1)N1CCN(c2ccc(N3CCCCC3)nn2)CC1,7.8,n,n,n,n,7.3,6.4
O=C(Nc1nnc(C2CC2)s1)C1COc2ccccc2O1 (stereo unspecified),5.7,n,n,12,n,11,5.5
Cc1cccc(N2CCN(C(=O)c3[nH]c(C(F)(F)F)nc3-c3ccccc3)CC2)c1C,10,x,n,n,n,9.8,n
CC(C)n1nnnc1C1c2ccccc2C(=O)N1CCc1c[nH]c2ccccc12 (stereo unspecified),5.5,x,n,n,n,n,n
CCOC(=O)c1ccc2nc(NC(=O)C(C)C)sc2c1,4.6,n,n,12.6,n,n,n
COC(=O)c1cn(C(=O)c2ccccc2)c2ccccc12,n,n,n,n,n,x,x
O=C(O)/C=C/c1cnn(-c2ccccc2)c1,5.0,n,n,n,n,7.3,3.5
SMILES,DAX1 inh-1,DAX1 inh-2,hcDAF-12 act,hgDAF12 agonist,ssDAF12 agonist,DAX1 conf,SF1 mutant ctr
Cc1ccsc1C(=O)OCC(=O)N1CCc2ccccc2C1,6.9,n,n,11,n,13,5.9
CCc1ccc2nc(N(CCN(C)C)C(=O)c3ccc4ncsc4c3)sc2c1,7.6,n,n,n,n,8.0,5.4
Cc1cccc(C(O)c2ncc(-c3ccccc3)[nH]2)c1C (stereo unspecified),n,x,n,n,n,x,x
C/C(=N\NC(=O)c1ccccc1O)c1cccs1,5.4,n,n,n,n,5.9,n
CCCCNC(=O)O[C@H]1CC[C@@]23CCCN2C(=O)CCC[C@H]3C1,x,x,n,n,n,x,x
O=C(NN=C/C=C/c1ccco1)c1cc(-c2ccc(Cl)cc2)n[nH]1,n,x,n,n,n,x,x
Cn1ccc(C(=O)NC(=S)Nc2ccc([N+](=O)[O-])cc2O)n1,8.3,n,n,n,n,10,5.8
COc1ccc(-c2nc3ccccc3[nH]2)cc1,6.8,n,5.8,12.1,n,15.3,6.1
O=C1c2ccccc2C(c2nnnn2Cc2ccccc2)N1CCOc1ccccc1 (stereo unspecified),7.2,x,8.2,19,n,6.5,4.1
COC(=O)CSc1nnc(NC(=O)c2ccc3c(c2)OCO3)s1,4.7,n,n,n,n,8.7,3.5
CCN(CC)S(=O)(=O)c1ccc(C)c(NC(=O)COC(=O)CN2C(=O)NC(C)(C)C2=O)c1,n,n,n,n,0.9,x,x
CCn1c2ccccc2c2cc(C=NNC(=O)CSc3nc4ccccc4c(=O)n3-c3ccccc3)ccc21,n,x,n,n,n,x,x
O=C(NCCc1ccccc1)c1ccc([N+](=O)[O-])cc1,5.3,n,n,n,n,13,7.1
CCN(CC)S(=O)(=O)c1ccc2oc(Nc3ccccc3)nc2c1,n,n,n,n,n,x,x
O=c1[nH]c(N/N=C/c2ccc(O)cc2)nc2ccccc12,n,n,n,n,n,x,x
O=C(Nc1ccc(F)cc1)OCc1cn(Cc2cccc(F)c2)nn1,n,x,n,n,n,x,x
Clc1ccc(-n2nnc(-c3cccnc3Cl)n2)cn1,n,n,n,n,n,x,x
COc1ccc(-c2sc3ccccc3c2-c2ccc(OC)cc2F)cc1,5.3,x,n,n,n,n,n
Cc1ccc(S(=O)(=O)Nc2ccc(Cl)cc2O)cc1,n,x,n,n,n,x,x
Cc1csc(NC(=O)c2ccccc2[N+](=O)[O-])n1,n,n,n,n,n,x,x
CCc1ccc(/C=C/C(=O)NC2=NCCS2)cc1,x,x,n,n,n,x,x
COC(=O)C1CN(Cc2cn(Cc3ccc(OC)cc3)nn2)CCS(=O)(=O)N1Cc1ccc(OC)cc1 (stereo unspecified),n,x,n,n,n,x,x
